Data taken from paper PMC7862700, “An all-to-all approach to the identification of sequence-specific readers for epigenetic DNA modifications on cytosine”.

How the values were obtained:
Test in all cases: DAPPL (digital affinity profiling via proximity ligation, sequencing); 10 mM Tris-HCl pH 7.5, 50 mM NaCl, 1 mM DTT, 4% glycerol, room temperature, 30 min; GST-TFs on glutathione beads, 16-mer random dsDNA library, 0.1% formaldehyde crosslink after washing; high values mean tight binding
[1] = target: T1, FLI1 (Homo sapiens, UniProt Q01543 1-452); conditions: protein: recombinant; tags: N-terminal GST; dsDNA, one strand shown
T1 sequence: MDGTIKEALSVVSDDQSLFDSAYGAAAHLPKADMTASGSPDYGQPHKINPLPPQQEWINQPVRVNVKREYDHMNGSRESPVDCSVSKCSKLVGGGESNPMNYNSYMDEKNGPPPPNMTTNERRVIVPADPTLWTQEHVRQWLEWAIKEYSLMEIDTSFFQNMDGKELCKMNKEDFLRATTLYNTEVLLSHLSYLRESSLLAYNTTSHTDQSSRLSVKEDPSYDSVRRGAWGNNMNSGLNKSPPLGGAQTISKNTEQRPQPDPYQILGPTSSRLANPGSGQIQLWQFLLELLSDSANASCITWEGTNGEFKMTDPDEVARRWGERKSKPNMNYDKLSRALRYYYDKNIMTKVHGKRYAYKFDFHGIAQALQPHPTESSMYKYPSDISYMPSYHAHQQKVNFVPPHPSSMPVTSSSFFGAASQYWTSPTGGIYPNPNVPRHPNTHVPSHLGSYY
In short: (§1)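 Pools were built from human transcription factors expressed in yeast as GST fusions, captured on glutathione beads and DNA-barcoded, along with a tag-only sample. Incubation with 200 nmole of a 16-mer random double-stranded DNA library lasted 30 min at room temperature in Tris/NaCl/DTT/glycerol buffer, and was followed by washing, 0.1% formaldehyde crosslinking, proximity ligation, PCR amplification and Illumina NextSeq500 sequencing. Binding signal is the quotient of each hexamer's read frequency for a factor and its frequency for the tag-only sample.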

[2] = target: T2, ELK1 (Homo sapiens, UniProt P19419 1-428); conditions: protein: recombinant; tags: N-terminal GST; dsDNA, one strand shown
T2 sequence: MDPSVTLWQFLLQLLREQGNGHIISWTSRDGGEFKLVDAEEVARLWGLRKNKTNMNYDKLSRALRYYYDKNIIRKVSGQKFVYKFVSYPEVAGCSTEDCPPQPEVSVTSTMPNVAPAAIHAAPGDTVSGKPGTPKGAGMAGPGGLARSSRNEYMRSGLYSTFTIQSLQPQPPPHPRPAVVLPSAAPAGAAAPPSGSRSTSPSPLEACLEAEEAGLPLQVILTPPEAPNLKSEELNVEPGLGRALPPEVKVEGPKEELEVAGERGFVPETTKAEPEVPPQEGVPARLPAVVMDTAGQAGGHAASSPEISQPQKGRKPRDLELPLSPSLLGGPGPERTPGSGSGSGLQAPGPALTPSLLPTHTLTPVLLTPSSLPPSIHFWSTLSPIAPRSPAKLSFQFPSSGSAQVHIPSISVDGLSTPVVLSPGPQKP
In short: as §1

[3] = target: T3, GABPA (Homo sapiens, UniProt Q06546 1-454); conditions: protein: recombinant; tags: N-terminal GST; dsDNA, one strand shown
T3 sequence: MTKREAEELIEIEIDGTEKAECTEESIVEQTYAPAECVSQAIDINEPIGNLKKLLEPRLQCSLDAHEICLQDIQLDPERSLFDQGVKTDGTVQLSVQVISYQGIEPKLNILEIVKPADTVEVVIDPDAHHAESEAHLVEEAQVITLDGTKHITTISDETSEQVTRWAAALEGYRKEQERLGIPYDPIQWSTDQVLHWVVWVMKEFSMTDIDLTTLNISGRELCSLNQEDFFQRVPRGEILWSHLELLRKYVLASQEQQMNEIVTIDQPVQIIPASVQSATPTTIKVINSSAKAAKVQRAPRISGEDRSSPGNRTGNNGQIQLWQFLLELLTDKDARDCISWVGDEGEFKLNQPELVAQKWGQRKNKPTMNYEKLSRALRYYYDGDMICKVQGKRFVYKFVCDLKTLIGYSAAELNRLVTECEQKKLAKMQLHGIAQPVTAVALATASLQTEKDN
In short: as §1

[4] = target: T4, ERG (Homo sapiens, UniProt P11308 1-479); conditions: protein: recombinant; tags: N-terminal GST; dsDNA, one strand shown
T4 sequence: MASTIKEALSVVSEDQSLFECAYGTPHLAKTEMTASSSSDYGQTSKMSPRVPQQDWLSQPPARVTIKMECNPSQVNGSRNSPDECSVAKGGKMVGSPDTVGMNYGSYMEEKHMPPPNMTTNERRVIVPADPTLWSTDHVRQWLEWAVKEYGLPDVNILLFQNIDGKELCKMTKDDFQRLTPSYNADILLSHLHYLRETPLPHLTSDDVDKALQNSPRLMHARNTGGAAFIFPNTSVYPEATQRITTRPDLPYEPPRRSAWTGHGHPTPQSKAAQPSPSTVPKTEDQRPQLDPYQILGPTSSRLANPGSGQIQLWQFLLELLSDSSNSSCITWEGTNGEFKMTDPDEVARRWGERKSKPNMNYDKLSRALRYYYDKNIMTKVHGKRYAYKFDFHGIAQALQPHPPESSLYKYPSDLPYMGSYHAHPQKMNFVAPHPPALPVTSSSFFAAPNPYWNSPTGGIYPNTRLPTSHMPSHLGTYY
In short: as §1

[5] = target: ELF1 (Homo sapiens, UniProt P32519 1-619); conditions: protein: recombinant; tags: N-terminal GST; dsDNA, one strand shown
ELF1, sequence (P32519 whole entry): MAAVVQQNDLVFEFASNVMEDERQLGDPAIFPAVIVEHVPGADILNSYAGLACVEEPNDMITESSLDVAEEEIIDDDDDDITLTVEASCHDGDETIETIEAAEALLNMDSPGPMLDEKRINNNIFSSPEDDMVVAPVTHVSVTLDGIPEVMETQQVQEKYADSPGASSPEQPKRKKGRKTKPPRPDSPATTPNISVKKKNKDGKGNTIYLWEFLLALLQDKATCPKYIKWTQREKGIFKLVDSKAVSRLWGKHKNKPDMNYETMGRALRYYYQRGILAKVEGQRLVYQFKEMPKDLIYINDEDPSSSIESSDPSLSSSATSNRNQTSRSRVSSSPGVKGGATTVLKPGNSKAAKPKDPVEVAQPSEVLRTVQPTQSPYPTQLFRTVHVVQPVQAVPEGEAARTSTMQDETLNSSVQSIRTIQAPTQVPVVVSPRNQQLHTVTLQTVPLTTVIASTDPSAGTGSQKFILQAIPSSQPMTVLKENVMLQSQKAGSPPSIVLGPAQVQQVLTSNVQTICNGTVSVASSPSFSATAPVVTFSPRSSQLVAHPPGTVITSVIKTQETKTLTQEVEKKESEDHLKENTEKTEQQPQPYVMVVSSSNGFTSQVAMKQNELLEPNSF
In short: as §1

[6] = target: T5, EHF (Homo sapiens, UniProt Q9NZC4 1-300); conditions: protein: recombinant; tags: N-terminal GST; dsDNA, one strand shown
T5 sequence: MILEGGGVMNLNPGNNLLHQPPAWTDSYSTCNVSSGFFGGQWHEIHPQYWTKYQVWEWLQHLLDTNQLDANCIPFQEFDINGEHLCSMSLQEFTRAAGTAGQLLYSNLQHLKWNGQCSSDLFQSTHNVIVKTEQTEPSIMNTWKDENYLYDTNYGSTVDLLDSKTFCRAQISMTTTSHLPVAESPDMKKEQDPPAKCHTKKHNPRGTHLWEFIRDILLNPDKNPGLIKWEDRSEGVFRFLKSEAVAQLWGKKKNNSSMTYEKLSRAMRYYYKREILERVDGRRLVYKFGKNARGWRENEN
In short: as §1

[7] = target: SPI1 (Homo sapiens, UniProt P17947 1-270); conditions: protein: recombinant; tags: N-terminal GST; dsDNA, one strand shown
In short: as §1

[8] = target: SPIB (Homo sapiens, UniProt Q01892 1-262); conditions: protein: recombinant; tags: N-terminal GST; dsDNA, one strand shown
SPIB, sequence (Q01892 whole entry): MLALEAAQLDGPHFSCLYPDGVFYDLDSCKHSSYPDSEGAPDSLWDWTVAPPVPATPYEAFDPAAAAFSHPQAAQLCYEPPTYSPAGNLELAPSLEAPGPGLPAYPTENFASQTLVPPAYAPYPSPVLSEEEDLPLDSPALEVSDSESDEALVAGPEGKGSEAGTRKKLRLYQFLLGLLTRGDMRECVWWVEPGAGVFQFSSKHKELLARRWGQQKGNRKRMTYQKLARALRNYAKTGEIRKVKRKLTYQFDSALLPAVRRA
In short: as §1

[9] = target: T6, ELK3 (Homo sapiens, UniProt P41970 1-407); conditions: protein: recombinant; tags: N-terminal GST; dsDNA, one strand shown
T6 sequence: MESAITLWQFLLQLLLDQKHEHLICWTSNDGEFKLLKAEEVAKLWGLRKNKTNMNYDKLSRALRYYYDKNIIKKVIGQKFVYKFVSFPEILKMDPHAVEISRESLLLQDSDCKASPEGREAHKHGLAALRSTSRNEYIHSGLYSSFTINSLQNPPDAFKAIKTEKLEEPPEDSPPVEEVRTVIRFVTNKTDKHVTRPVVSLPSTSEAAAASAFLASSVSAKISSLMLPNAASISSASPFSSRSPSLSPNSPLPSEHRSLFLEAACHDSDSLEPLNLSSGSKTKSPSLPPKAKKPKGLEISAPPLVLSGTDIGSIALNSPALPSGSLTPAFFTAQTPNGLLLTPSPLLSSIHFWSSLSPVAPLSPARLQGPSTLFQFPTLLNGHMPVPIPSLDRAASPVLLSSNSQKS
In short: as §1

[10] = target: T7, FEV (Homo sapiens, UniProt Q99581 1-238); conditions: protein: recombinant; tags: N-terminal GST; dsDNA, one strand shown
T7 sequence: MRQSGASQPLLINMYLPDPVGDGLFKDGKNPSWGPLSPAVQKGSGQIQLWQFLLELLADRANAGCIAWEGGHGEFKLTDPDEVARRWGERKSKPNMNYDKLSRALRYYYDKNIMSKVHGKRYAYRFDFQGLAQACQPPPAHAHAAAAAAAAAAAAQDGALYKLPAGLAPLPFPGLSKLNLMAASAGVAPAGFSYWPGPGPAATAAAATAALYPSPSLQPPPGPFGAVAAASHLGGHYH
In short: as §1

[11] = target: ETV5 (Homo sapiens, UniProt P41161 1-510); conditions: protein: recombinant; tags: N-terminal GST; dsDNA, one strand shown
ETV5, sequence (P41161 whole entry): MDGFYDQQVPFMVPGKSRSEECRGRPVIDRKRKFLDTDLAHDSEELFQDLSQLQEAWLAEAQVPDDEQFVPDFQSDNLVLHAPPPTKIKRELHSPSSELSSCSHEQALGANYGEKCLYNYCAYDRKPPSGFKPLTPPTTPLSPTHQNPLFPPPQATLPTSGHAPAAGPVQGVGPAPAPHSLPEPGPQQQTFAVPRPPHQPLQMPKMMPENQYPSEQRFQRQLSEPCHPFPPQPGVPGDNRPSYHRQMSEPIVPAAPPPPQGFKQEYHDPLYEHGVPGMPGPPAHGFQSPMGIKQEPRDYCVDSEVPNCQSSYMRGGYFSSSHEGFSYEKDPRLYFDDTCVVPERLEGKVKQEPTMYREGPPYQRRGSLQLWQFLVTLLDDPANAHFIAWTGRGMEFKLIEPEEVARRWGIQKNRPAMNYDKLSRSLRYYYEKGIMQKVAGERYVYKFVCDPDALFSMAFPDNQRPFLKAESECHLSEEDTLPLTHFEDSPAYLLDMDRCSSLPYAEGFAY
In short: as §1

[12] = target: HSF1 (Homo sapiens, UniProt Q00613 1-529); conditions: protein: recombinant; tags: N-terminal GST; chain copies: 3; dsDNA, one strand shown
HSF1, sequence (Q00613 whole entry): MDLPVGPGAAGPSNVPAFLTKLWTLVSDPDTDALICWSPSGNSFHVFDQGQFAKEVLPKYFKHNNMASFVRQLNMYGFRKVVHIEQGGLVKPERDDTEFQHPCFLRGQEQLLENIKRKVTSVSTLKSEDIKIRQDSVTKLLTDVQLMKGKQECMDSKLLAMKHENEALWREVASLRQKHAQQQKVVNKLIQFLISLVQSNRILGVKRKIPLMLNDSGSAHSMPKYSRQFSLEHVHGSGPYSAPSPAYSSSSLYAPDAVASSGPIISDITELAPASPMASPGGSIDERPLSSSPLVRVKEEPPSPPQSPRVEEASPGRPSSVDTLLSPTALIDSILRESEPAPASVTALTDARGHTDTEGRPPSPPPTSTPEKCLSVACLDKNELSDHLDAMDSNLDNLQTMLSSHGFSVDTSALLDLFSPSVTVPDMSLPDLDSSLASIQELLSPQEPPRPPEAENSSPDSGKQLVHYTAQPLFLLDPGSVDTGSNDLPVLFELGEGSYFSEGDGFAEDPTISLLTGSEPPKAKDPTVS
In short: as §1

[13] = target: T8, SPIC (Homo sapiens, UniProt Q8N5J4 1-248); conditions: protein: recombinant; tags: N-terminal GST; dsDNA, one strand shown
T8 sequence: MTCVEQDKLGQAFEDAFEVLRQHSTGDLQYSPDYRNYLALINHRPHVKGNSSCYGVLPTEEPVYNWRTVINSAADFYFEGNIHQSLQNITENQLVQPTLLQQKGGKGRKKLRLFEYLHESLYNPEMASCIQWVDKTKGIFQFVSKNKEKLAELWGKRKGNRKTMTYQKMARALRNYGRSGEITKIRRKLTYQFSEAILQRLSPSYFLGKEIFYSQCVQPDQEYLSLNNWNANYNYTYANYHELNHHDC
In short: as §1

[14] = target: ELF4 (Homo sapiens, UniProt Q99607 1-663); conditions: protein: recombinant; tags: N-terminal GST; dsDNA, one strand shown
ELF4, sequence (Q99607 whole entry): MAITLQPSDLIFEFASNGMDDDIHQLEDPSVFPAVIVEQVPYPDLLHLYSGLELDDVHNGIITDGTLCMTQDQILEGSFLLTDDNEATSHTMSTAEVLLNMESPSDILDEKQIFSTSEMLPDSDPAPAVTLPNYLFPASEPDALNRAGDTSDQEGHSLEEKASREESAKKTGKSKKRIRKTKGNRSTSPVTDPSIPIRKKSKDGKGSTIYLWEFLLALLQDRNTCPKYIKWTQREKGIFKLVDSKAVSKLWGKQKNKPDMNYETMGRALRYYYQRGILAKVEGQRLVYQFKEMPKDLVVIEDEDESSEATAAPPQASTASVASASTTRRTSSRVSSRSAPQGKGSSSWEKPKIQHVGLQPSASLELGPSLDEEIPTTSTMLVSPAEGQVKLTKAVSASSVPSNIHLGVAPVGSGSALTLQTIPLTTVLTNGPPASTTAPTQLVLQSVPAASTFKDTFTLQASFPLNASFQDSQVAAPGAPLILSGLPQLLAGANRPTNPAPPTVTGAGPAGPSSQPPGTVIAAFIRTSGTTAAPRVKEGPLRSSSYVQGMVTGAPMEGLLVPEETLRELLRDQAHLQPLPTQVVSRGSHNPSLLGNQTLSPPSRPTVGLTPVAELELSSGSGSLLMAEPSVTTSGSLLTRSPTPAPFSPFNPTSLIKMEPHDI
In short: as §1

[15] = target: T9, ELK4 (Homo sapiens, UniProt P28324-2 1-405); conditions: protein: recombinant; tags: N-terminal GST; dsDNA, one strand shown
T9 sequence: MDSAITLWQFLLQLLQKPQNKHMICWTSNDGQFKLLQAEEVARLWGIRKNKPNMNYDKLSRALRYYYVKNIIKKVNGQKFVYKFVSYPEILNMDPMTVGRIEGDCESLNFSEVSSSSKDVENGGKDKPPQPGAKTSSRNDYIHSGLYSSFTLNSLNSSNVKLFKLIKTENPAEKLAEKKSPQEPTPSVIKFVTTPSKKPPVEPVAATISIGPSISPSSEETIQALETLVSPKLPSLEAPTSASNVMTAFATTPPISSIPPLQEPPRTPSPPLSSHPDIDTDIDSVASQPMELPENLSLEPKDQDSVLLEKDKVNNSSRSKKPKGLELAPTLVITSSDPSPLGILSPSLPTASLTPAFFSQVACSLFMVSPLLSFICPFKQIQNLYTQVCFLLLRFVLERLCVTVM
In short: as §1

[16] = target: T10, ETV2 (Homo sapiens, UniProt O00321 1-342); conditions: protein: recombinant; tags: N-terminal GST; dsDNA, one strand shown
T10 sequence: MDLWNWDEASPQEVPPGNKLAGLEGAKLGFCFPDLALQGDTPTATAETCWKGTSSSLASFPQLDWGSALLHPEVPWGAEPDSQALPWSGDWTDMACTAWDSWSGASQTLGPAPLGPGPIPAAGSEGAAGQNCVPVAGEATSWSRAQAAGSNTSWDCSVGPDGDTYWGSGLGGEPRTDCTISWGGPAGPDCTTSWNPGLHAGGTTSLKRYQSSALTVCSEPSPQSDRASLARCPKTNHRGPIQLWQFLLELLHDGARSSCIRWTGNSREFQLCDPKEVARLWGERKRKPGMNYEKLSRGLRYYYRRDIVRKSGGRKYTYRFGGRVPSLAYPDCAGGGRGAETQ
In short: as §1

[17] = target: T11, ELF3 (Homo sapiens, UniProt P78545 1-371); conditions: protein: recombinant; tags: N-terminal GST; dsDNA, one strand shown
T11 sequence: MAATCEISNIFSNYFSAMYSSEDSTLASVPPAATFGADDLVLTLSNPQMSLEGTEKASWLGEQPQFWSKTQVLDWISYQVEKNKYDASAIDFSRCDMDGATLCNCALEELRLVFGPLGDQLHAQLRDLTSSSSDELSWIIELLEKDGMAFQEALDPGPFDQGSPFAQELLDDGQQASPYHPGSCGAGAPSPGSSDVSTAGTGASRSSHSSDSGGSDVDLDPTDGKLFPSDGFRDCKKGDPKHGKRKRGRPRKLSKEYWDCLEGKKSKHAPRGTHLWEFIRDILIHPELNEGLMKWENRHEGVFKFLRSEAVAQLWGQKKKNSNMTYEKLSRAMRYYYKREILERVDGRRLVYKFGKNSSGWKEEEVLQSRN
In short: as §1

[18] = target: CRX (Homo sapiens, UniProt O43186 1-299); conditions: protein: recombinant; tags: N-terminal GST; dsDNA, one strand shown
CRX, sequence (O43186 whole entry): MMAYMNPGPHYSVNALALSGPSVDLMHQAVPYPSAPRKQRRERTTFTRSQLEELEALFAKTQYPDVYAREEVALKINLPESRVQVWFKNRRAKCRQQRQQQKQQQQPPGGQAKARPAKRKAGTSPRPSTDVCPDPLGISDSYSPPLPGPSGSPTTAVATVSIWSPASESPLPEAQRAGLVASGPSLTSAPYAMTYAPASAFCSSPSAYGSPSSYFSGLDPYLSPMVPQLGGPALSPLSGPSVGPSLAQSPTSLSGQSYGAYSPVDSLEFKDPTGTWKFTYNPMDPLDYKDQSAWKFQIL
In short: as §1

[19] = target: ETV1 (Homo sapiens, UniProt P50549 1-477); conditions: protein: recombinant; tags: N-terminal GST; dsDNA, one strand shown
ETV1, sequence (P50549 whole entry): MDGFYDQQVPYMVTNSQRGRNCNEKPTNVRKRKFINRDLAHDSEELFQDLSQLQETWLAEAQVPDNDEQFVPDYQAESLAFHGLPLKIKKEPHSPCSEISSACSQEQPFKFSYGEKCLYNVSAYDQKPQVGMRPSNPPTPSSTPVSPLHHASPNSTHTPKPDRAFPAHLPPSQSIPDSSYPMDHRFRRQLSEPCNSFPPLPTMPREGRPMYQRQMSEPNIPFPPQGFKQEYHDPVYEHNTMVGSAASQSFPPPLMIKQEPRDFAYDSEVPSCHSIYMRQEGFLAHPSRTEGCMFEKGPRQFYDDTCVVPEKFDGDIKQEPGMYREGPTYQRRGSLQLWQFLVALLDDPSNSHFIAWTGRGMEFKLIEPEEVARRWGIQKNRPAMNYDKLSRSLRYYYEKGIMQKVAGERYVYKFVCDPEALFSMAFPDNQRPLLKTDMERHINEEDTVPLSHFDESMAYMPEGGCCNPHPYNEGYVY
In short: as §1

## ATGTCT
[1]
  binding signal: 1.21 fold enrichment (6-mer frequency, TF over GST control)
[2]
  binding signal: 1.28 fold enrichment (6-mer frequency, TF over GST control)
[3]
  binding signal: 1.36 fold enrichment (6-mer frequency, TF over GST control)
[4]
  binding signal: 1.22 fold enrichment (6-mer frequency, TF over GST control)
[5]
  binding signal: 1.29 fold enrichment (6-mer frequency, TF over GST control)
[6]
  binding signal: 1.13 fold enrichment (6-mer frequency, TF over GST control)
[7]
  binding signal: 1.32 fold enrichment (6-mer frequency, TF over GST control)
[8]
  binding signal: 1.3 fold enrichment (6-mer frequency, TF over GST control)
[9]
  binding signal: 1.18 fold enrichment (6-mer frequency, TF over GST control)
[10]
  binding signal: 1.27 fold enrichment (6-mer frequency, TF over GST control)
[11]
  binding signal: 1.36 fold enrichment (6-mer frequency, TF over GST control)
[12]
  binding signal: 1.17 fold enrichment (6-mer frequency, TF over GST control)
[13]
  binding signal: 1.27 fold enrichment (6-mer frequency, TF over GST control)
[14]
  binding signal: 1.28 fold enrichment (6-mer frequency, TF over GST control)
[15]
  binding signal: 1.07 fold enrichment (6-mer frequency, TF over GST control)
[16]
  binding signal: 1.26 fold enrichment (6-mer frequency, TF over GST control)
[17]
  binding signal: 1.08 fold enrichment (6-mer frequency, TF over GST control)
[18]
  binding signal: 1.18 fold enrichment (6-mer frequency, TF over GST control)
[19]
  binding signal: 1.23 fold enrichment (6-mer frequency, TF over GST control)
